Bioassay records deposited in PubChem by National Center for Advancing Translational Sciences (NCATS).
TbPYK inhibitor: blocks Trypanosoma brucei pyruvate kinase; Potency, µM (series often up to 76.8 µM), without a hit: at the top dose activity, negative = inhibition, usual class: inhibitors; AID 624173; TbPYK enzyme, Kinase-Glo Plus ATP luminescence, 45 min; actives 0.12% (n = 410,000); Q57TT1; further: potency means the concentration at half of the fitted maximal effect; on the % scale 0 is the no-effect control and ±100 the full control effect; nearly all actives have a fitted effect of over 50% in size
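ADP (130 uM final) triggers the TbPYK reaction after compound addition; incubation is 45 min at room temperature. Kinase-Glo Plus is then added and luminescence imaged. Normalized data are fitted to concentration-effect curves.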
RE007 growth inh: less growth of the S. pombe RE007 Vpr strain. S. pombe RE007 Vpr strain, BacTiter-Glo ATP luminescence, 24 h. Potency, µM (doses to about 92.2 µM), inactives show top-dose activity change, negative = less growth, hits mostly inhibitors. actives 0.21% (n = 360,000); active means well fitted falling curve with a large enough effect; inconclusive means small, poorly fitted or top-dose-only effect; inactive means no such curve, though single readings can be large or run the other way; further: potency means the concentration at half of the fitted maximal effect; on the % scale 0 is the no-effect control and ±100 the full control effect; nearly all actives have a fitted effect of over 50% in size
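Fission yeast strain RE007, carrying one chromosomally integrated HIV-1 vpr copy, was seeded at OD 0.01 in PMG+AL medium with 23 nL pinned compound. After 24 h at 30 °C and 99% humidity, viability was read by BacTiter-Glo luminescence.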
FBPA Giardia inh: Giardia lamblia aldolase inhibition; Potency, µM (titrated, usually from 59.6 µM), for inactives: at the top dose activity, negative = inhibition, hits mostly inhibitors; purified Giardia FBPA; actives 0.71% (n = 290,000); further: potency means the concentration at half of the fitted maximal effect; on the % scale 0 is the no-effect control and ±100 the full control effect; nearly all actives have a fitted effect of over 55% in size
Target sequence (A8B2U2 whole entry, looked up): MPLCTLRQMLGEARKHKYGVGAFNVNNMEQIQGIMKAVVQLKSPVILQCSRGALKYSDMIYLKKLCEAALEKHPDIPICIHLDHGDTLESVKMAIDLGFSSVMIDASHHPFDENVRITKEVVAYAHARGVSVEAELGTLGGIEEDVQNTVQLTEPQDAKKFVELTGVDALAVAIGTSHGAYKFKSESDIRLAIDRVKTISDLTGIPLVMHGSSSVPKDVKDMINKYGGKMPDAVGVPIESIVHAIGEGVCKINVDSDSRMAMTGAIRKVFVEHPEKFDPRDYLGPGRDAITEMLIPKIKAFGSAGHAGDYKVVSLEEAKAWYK
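40 nM FBPA preincubated 10 min at RT with compound (up to 57.5 uM final), then substrate plus GAPDH/TPI/NAD/arsenate coupling and diaphorase/resazurin added. Fluorescence read after 20 min at RT, 525/598 nm.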
Shiga inhibitor: Shiga toxin inhibition. actives 9.2% (n = 290,000). inhibition, % at 38.7 µM. Vero cells, Shiga toxin protein synthesis inhibition reporter. AID 2315; in the data active means inhibition mostly above about 28%, no sharp cut-off; inactive means mostly below about 43%; further: 0% is about no effect
LmPK inhibitor: inhibitors of Leishmania mexicana pyruvate kinase. purified LmPK, Kinase-Glo ATP luminescence, 1 h. Potency, µM (top dose mostly 57.5 µM), without a hit: at the top dose activity change, negative = inhibition, most hits filed as inhibitors. Q27686. actives 0.37% (n = 290,000); further: potency means the concentration at half of the fitted maximal effect; on the % scale 0 is the no-effect control and ±100 the full control effect
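Purified LmPK (0.1 nM) converted ADP (0.1 mM) to ATP with PEP (0.5 mM) in imidazole buffer pH 7.2 with KCl and MgCl2, 1 h at room temperature. ATP was read by Kinase-Glo luminescence; data normalized to uninhibited and no-enzyme controls.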
Cycloheximide cs: counter-screen for Shiga toxin inhibitors: cycloheximide protein synthesis inhibition; cell reporter, cycloheximide protein synthesis inhibition counterscreen; max response, %; actives 12% (n = 300,000); in the data active means max response mostly above about 13%, no sharp cut-off; inactive means mostly below about 14%; further: read at 38.3 µM for the half of the compounds with a filed dose; 0% is about no effect
The depositor's hits bear a star; ? = inconclusive; . = no result shown; [ ] = dose if it differs, or a comment. The sample as a whole holds a higher share of hits than the screen did. Unless noted, the call rests on the fitted dose curve; in most records, active means well fitted curve in the direction sought with a large enough effect; inconclusive means small, poorly fitted or top-dose-only effect, or another doubt; inactive means no such curve, though single readings can be large; an effect the other way counts as inactive or inconclusive.

SMILES	TbPYK inhibitor	RE007 growth inh	FBPA Giardia inh	Shiga inhibitor	LmPK inhibitor	Cycloheximide cs
CCNC(=O)NC(=O)COC(=O)c1ccccc1SCC(=O)NC(=O)NCC	?	?	10%	68	?	63*
COc1ccc(-c2nc3c4ccccc4[nH]c(=O)n3n2)cc1	5%	-5%	8%	55*	6%	24*
COc1ccc(NC(=O)c2ccco2)cc1NC(=O)COc1ccccc1Cl	-12%	.	.	.	.	.
CCOc1cccc(CC(=O)N2CCc3c([nH]c4ccccc34)C2c2ccc(C)cc2)c1OCC (configuration not stated)	2%	.	.	.	.	.
CCOc1cc(/C=N/N=C2/NC(=O)C(CC(=O)O)S2)ccc1OCc1ccc(Cl)cc1 (configuration not stated)	?	2%	6%	-1	13µM*	-3
Cc1onc(-c2ccccc2Cl)c1C(=O)O/N=C(\N)c1ccc([N+](=O)[O-])o1	-2%	-20%	-4%	7	7%	1
O=C(O)c1cccc(NC(=S)N/N=C/c2ccccn2)c1	5%	5%	-10%	131*	5%	51*
O=C(COC(=O)c1ccccc1C(=O)c1ccccc1)Nc1ccc(SC(F)F)cc1	-2%	-3%	-5%	-2	-2%	20*
O=C(NCc1ccccc1)c1ccc(CNS(=O)(=O)c2ccc(Br)cc2)cc1	3%	.	.	.	.	.
O=C(c1cc(S(=O)(=O)N2CCOCC2)ccc1F)N1CCc2ccccc21	7%	5%	.	.	.	.
N#Cc1cccc(NC(=O)Nc2cccs2)c1	2%	14%	-7%	20	-2%	-2
COc1cccc2sc(NN)nc12	-16%	0%	-29%	-5	0%[11.5 µM]	5
CCOc1ccc(C(c2c(NC(=O)c3ccco3)sc(C)c2C)N2CCOCC2)cc1 (configuration not stated)	-1%	6%	.	.	.	.
Cc1cccc(C)c1OCc1cc(C(=O)NC2CCC2)no1	5%	6%	3%	37*	-1%	37*
COCCNC(=S)Nc1cc(OC)c(OC)cc1C#N	3%	-5%	-20%	2	2%	1
C=Cc1ccc(Cn2c(C)c(CNCc3cccc(Br)c3)c(C(=O)O)c2C)cc1	0%	.	.	.	.	.
C(=N\Nc1nc2ccccc2s1)/c1ccccn1	-16%	14µM*	?	-25	?	-5
Cc1ccc(S(=O)(=O)N/N=C2/CC(c3ccccc3)Oc3ccccc32)cc1[N+](=O)[O-] (configuration not stated)	1%	?	7%	39*	9%	55*
CC(C)(C)NC(=O)CSc1nc(-c2ccccc2)c(-c2ccccc2)[nH]1	0%	2%	-6%	-29	2%	-2
Cc1nc(N)sc1C(=O)Nc1ccccc1	-11%	-13%	-23%	68*	?	35*
Cc1cc(C(=O)CN2CC(C)OC(C)C2)c(C)n1-c1ccccc1 (configuration not stated)	-2%	-6%	-8%	50*	-2%	13*
Nc1c(-c2cccc([N+](=O)[O-])c2)nc2ccccn12	0%	6%	-24%	82*	-20%	112*
CCOC(=O)c1c(C)nc(C)c(C(=O)OCC)c1-c1ccccc1	-14%	-14%	7%	-10	-1%	2
CCOC(=O)c1[nH]c2ccccc2c1NC(=O)c1ccccc1OC	5%	.	.	.	.	.
c1ccc(OCCSc2nnnn2-c2ccccc2)cc1	-10%	-1%	-4%	55*	10%	60*
SMILES	TbPYK inhibitor	RE007 growth inh	FBPA Giardia inh	Shiga inhibitor	LmPK inhibitor	Cycloheximide cs
O=C(/C=C/Nc1nccs1)C(F)(F)Cl	-8%	9%	-8%	102*	-1%	35*
COc1ccc2[nH]c3c(NCc4ccco4)ncnc3c2c1	2%	-5%	-1%	97*	-2%	36*
CC1CCCCN1S(=O)(=O)c1ccc(C(=O)Nc2nnc(C3=COCCO3)o2)cc1 (configuration not stated)	-7%	15%	.	-10	1%	1
COc1ccccc1NCC(=O)c1ccc(C)c(C)c1	-10%	3%	-7%	.	-1%	16*
COc1ccc(C=O)cc1	0%	9%	.	.	.	.
CCN(CC)Cc1c(O)ccc2occ(C(=O)c3ccc(OC)cc3)c12	-11%	-3%	3%	19	0%	15*
O=C(NC1CCSc2ccccc21)c1cccc([N+](=O)[O-])c1 (configuration not stated)	6%	4%	8%	48*	-5%	23
Cc1cc(C)n(C(N)=NC(=O)c2ccc([N+](=O)[O-])cc2)n1	3%	.	5%	40*	12%	28*
CCCNC(=O)COCc1cc(-c2ccc3c(c2)OCO3)on1	0%	36%	-5%	36*	0%	29*
CCc1nnc(NC(=O)c2cc(Cl)ccn2)s1	3%	?	8%	77*	-2%	41*
O=C(/C=C/c1c(F)cccc1Cl)Nc1ccncc1	3%	-19%	2%	96*	-3%	61*
O=C(NNC(=O)c1ccccc1[N+](=O)[O-])Nc1ccc(Cl)cc1	0%	2%	-1%	35	0%	14
COc1ccc(NC(=O)CSc2ccccn2)c([N+](=O)[O-])c1	11%	25%	1%	102*	0%	37*
CC(Oc1ccccc1Br)C(=O)N1CCc2ccccc21 (configuration not stated)	1%	-2%	-5%	79*	4%	51*
CCC1(C)N=C(c2ccc3c(c2)OCO3)CC(c2ccccc2O)N1 (configuration not stated)	-9%	-1%	-9%	66*	10µM*	44*
O=C(NCc1ccccc1Cl)c1ccc(CSc2nc3ccncc3[nH]2)cc1	1%	-9%	6%	-5	4%	-4
O=C(N/N=C/c1ccc(OC(F)F)cc1)C1=COCCO1	2%	3%	0%	78*	?	51*
NS(=O)(=O)c1ccc(N=Nc2c[nH]c(=O)c(O)c2)cc1	?	-20%	7.1µM*	-3	?	-3
Cc1ccc(CSc2ccc(-c3ccco3)nn2)cc1	-26%	-9%	-2%	21	-25%	12
Cc1ccc2nc(NCCc3ccc(Cl)cc3)c3nncn3c2c1	1%	6%	-6%	6	7%	-1
COc1ccc(N=CC=C2OC(C)(C)C(C)(C)O2)cc1OC	-10%	2%	?	24	-1%	9
